Hits are enriched below; roughly 2.7% of the tested compounds scored in any of these assays.
CF NFkB block – inhibitors of cystic fibrosis induced NF-kB | KKLEB NF-kB-GFP reporter, PAF-induced, GFP fluorescence overnight | inhibition, % at 5 µM | actives 0.86% (n = 360,000);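 active = at least 50% inhibition at 5 µM, scaled per plate between neutral and stimulator controls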;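 note: PAF is a Pseudomonas aeruginosa culture filtrate used as stimulus; plate controls were PAF-stimulated DMSO wells for no effect and unstimulated DMSO wells for full effect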
MITF TRPM1 inh – MITF TRPM1 promoter inhibition in SK-MEL-5 cells | SK-MEL-5 TRPM1 promoter luciferase, 24 h | inhibition, % at 12.5 µM | actives 0.83% (n = 330,000);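 active = mean inhibition across replicates of 60% or more, whatever share of single replicates reaches that level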
Shn3 3UTR inh – Schnurri-3 reporter inhibition in Clone20 osteoblasts | Clone20 osteoblast Shn3 3'UTR firefly luciferase, 24 h | inhibition, % at 12.5 µM | actives 0.52% (n = 360,000);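 active = mean inhibition of at least 75% with every replicate also reaching 75%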;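 note: 0% = median of neutral control wells and 100% = pilot-screen positive control compound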
KKLEB cytotox – CF airway cell cytotoxicity counter-screen; KKLEB CF airway cells viability, ATPlite luminescence, overnight; hits give low values; cells stimulated with P. aeruginosa culture filtrate; activity change (cytotoxicity), % at 5 µM; actives 0.36% (n = 360,000); AID 602141;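 active = corrected activity change at or below -50% at 5 µM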
HIF-2a inh – inhibitors of HIF-2a; inhibition, % at 18.8 µM; actives 0.72% (n = 360,000); 786-0 RCC cells HIF-2a reporter, luciferase luminescence, overnight;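 active = inhibition of the luminescence signal of 40% or more relative to plate controls, in a single-dose primary screen at 18.75 µM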
Peg3 promoter – reduces Peg3 promoter-driven luciferase expression in HeLa | HeLa PEG-Prom luciferase reporter, luminescence, overnight | inhibition, % at 20 µM | actives 1.7% (n = 360,000) | AID 588405;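 active = inhibition of at least 50% at 20 µM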
CF NFkB inh conf – confirmation of cystic fibrosis induced NF-kB inhibitors. shares compounds with CF NFkB block. KKLEB CF airway cells, PAF-induced NF-kB-GFP fluorescence, overnight. inhibition, % at 5 µM. actives 64% (n = 1,300); in the data active = inhibition above about 40%;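 note: stimulus PAF is a Pseudomonas aeruginosa filtrate and not platelet activating factor; plate controls were DMSO wells with stimulus for no effect and unstimulated DMSO wells for full effect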
Starred values were filed as active, the others as inactive; · = no result shown.

SMILES	CF NFkB block	MITF TRPM1 inh	Shn3 3UTR inh	KKLEB cytotox	HIF-2a inh	Peg3 promoter	CF NFkB inh conf
Cc1ccccc1OCC(=O)OCC(=O)NC1CCCC(C)C1C (stereo unspecified)	5	·	3	10	12	-1	·
O=C1NC(Cc2ccccc2)c2nc3ccc(F)cc3c(=O)n2-c2ncccc21 (stereo unspecified)	-30	·	-12	15	8	9	·
COc1ccc(-c2ccc(CN3C(C(C)C)C(=O)N(Cc4cn(CCC5OCCO5)nn4)CCS3(=O)=O)cc2)cc1 (stereo unspecified)	33	·	62	6	19	10	·
CC(C)C[C@H]1CN([C@@H](Cc2ccc(O)cc2)CN2CCC[C@H]2CN2C(=O)C(=O)NC[C@@H]2Cc2ccccc2)C(=O)C(=O)N1CC1CCCCCC1	·	·	·	·	-24	·	·
Cc1cc(C(=O)COC(=O)c2ccc[nH]c2=O)c(C)n1-c1ccc(F)cc1	-3	-34	-22	-9	21	3	·
C(=N\NCc1ccccc1)/c1ccc2ncccc2c1	22	·	-61	10	-156	-137	·
CCN(CC)C(=O)CSc1nnc2nnc3cc(C)ccc3n12	-4	41	·	-1	3	5	·
Cc1c(Cl)cccc1N=C1SCCN1C(=O)CN1C(=O)NC2(CCCC2)C1=O	53*	-5	-20	-31	-5	15	40*
CCn1c(SC)nc2cc(S(=O)(=O)N3CCCCC3)ccc21	52*	11	0	-8	15	-12	41*
COc1ccccc1CNC(=O)C1(C)CCN1C(=O)C1(c2ccccc2)CC1 (stereo unspecified)	7	·	22	-14	2	14	·
COc1cccc(-c2ccc3ncnc(NCc4cccs4)c3c2)c1	61*	7	-15	-7	21	31	85*
O=C(NCC(O)c1nc2ccccc2[nH]1)c1cc([N+](=O)[O-])ccc1F (stereo unspecified)	-12	·	-8	2	28	28	·
COc1ccc(NC(=O)Cn2nnc(C(=O)NCc3ccc(C)cc3)c2N)cc1Cl	58*	-8	5	-37	1	7	10
O=C1NC[C@@H](CCCCN2C[C@H](Cc3ccccc3)N(CC3CCCCC3)C(=O)C2=O)N(CCc2ccccc2)C1=O	·	·	·	·	-1	·	·
CCN1CCN(Cc2ccc(NC(=O)c3ccc(C)c(NC(=O)c4cc(-c5ccc(Br)cc5)n[nH]4)c3)cc2C(F)(F)F)CC1	51*	-14	12	-25	-22	41	67*
C=C1C(=O)O[C@@H]2[C@H]1CC[C@H](C)[C@]1(O)CCC(=O)[C@@]21C	54*	40	-15	-19	-16	46	78*
CC(=O)[C@@]1(O)CC[C@H]2[C@@H]3C[C@H](C)C4=CC(=O)CC[C@]4(C)[C@H]3CC[C@@]21C	54*	-13	7	18	19	-7	-86
C[C@H](c1ccccc1)N1C[C@@H](COCc2ccccc2)Oc2cc(N3CC[C@@H](N(C)C)C3)ccc2S1(=O)=O	·	·	·	·	3	·	·
Cc1cc(OCC(=O)OCC(=O)N(Cc2ccccc2)C(C)(C)C)ccc1Cl	0	·	3	8	1	8	·
CN(C)C(=O)c1cccc(-c2cnc3c(NC=O)cc(-c4ccc(N(C)C)cc4)cn23)c1	-8	·	11	1	-8	30	·
CC(C)(C)NC(=O)C(c1ccccc1F)n1c(=O)c(-c2cc3ccccc3[nH]2)nc2ccccc21 (stereo unspecified)	·	·	·	·	-50	·	·
COc1cccc(CNC(=O)c2ccc(F)c(S(=O)(=O)N3CCCCC3)c2)c1	-10	·	-7	4	5	8	·
COc1ccc(OC)c(-c2cc(C(=O)Nc3ccccc3C(N)=O)c3ccccc3n2)c1	80*	·	18	-19	13	54*	24
O=C(CCCN1C(=O)/C(=C\c2ccccc2)SC1=S)Nc1ccc(C(=O)O)cc1	2	6	15	-1	-2	-30	·
O=C(NCc1cccc(Cl)c1)C1Cc2c(-c3ccccc3Oc3ccccc3)ccnc2O1 (stereo unspecified)	-8	·	8	9	20	21	·
SMILES	CF NFkB block	MITF TRPM1 inh	Shn3 3UTR inh	KKLEB cytotox	HIF-2a inh	Peg3 promoter	CF NFkB inh conf
O=[N+]([O-])c1cccc(NC(=S)Nc2nc(-c3ccccc3Cl)cs2)c1	50*	18	26	-17	-109	-35	67*
Cc1cccc(Oc2ccc(N)cc2)c1	6	1	-14	5	-59	-51	·
CC(=O)OCC(C)n1[nH]c2ccccc2c1=O (stereo unspecified)	-4	·	-16	0	-2	-2	·
CC1C(=O)N(Cc2cn(Cc3ccco3)nn2)CCS(=O)(=O)N1Cc1ccc(-c2ccccc2C(F)(F)F)cc1 (stereo unspecified)	66*	·	11	-23	-16	18	52*
Cc1ccc(S(=O)(=O)n2cc(-c3ccccc3)c3ccccc32)cc1	53*	46	19	-12	0	-8	78*
O=C(Nc1ccc2c(c1)OCCO2)c1cc(-c2ccccn2)nc2ccc(Br)cc12	62*	10	23	-32	7	9	56*
O=[N+]([O-])c1ccc(-n2nnnc2-c2ccccc2)c([N+](=O)[O-])c1	68*	98*	17	-23	17	12	-69
CCSc1nsc(NC(=O)Nc2cccc(OC)c2)n1	70*	-51	-17	-7	-187	-79	53*
O=C(COC(=O)c1cccc(S(=O)(=O)N2CCOCC2)c1)NC1CCCCC1	-2	·	-3	10	11	-11	·
c1cc2[nH]snc2c2nc(C3CC3)nc12	74*	-1	-3	0	-52	-50	68*
c1ccc(CCNc2nc3ccccc3n3nnnc23)cc1	-9	-14	-22	12	-68	-101	·
COc1ccc2[nH]c(=O)cc(C(=O)O)c2c1	5	7	0	3	16	-13	·
Cc1ccccc1C1N=C2Oc3ccccc3C=C2C(=O)N1 (stereo unspecified)	1	·	1	-5	1	19	·
COc1cccc(C2=Cc3ccc(F)cc3C(CC(C)=O)N2c2ccc(-c3cncnc3)cc2)c1 (stereo unspecified)	·	·	·	·	24	·	·
CCOC(=O)Nc1ccc2c(c1)N(C(=O)CCN(CC)CC)c1ccccc1S2=O (stereo unspecified)	91*	11	1	-30	28	58*	43*
CCC(=NCCc1c(C)[nH]c2ccc(C)cc12)C1=C(O)CC(c2ccccc2)CC1=O (stereo unspecified)	57*	22	12	-20	28	22	78*
COc1ccc(NC(=O)Nc2cccc3c2O[C@H](CN(C)Cc2ccc(-c4ccccc4)cc2)[C@@H](C)CN([C@H](C)CO)C3=O)cc1	59*	23	17	-32	-11	94*	-9
CC(C)C[C@H]1CNC(=S)N1C[C@H]1CCCN1C[C@H](Cc1ccc(O)cc1)N1C[C@H](CC(C)C)N(CCc2ccccc2)C1=S	56*	·	6	-16	-18	8	22
CCOC(=O)/C(=C\c1cccc(O)c1)c1nc2sc(C)c(C)c2c(=O)[nH]1	74*	25	36	-26	95*	115*	-97
COc1cccc(NC(=O)Nc2nnc(CC(=O)Nc3ccccc3)s2)c1	57*	-16	-4	-3	10	-10	72*

From PubChem
